# Screens from PubChem BioAssay.
# RecA splice inh: Mtb RecA intein splicing inhibitors, primary screen, biochemical, fluorescence, HTS. hit rate 0.75% among 290,000. cell-free RecA intein splicing. inhibition, % (concentration not given with the values). Protein RecA (Mycobacterium tuberculosis (strain ATCC 25618 / H37Rv)), P9WHJ3; in the data active means inhibition above about 30%;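 further: 0% = vehicle wells and 100% = reference inhibitor control wells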
# Target sequence (P9WHJ3 whole entry, looked up, canonical isoform): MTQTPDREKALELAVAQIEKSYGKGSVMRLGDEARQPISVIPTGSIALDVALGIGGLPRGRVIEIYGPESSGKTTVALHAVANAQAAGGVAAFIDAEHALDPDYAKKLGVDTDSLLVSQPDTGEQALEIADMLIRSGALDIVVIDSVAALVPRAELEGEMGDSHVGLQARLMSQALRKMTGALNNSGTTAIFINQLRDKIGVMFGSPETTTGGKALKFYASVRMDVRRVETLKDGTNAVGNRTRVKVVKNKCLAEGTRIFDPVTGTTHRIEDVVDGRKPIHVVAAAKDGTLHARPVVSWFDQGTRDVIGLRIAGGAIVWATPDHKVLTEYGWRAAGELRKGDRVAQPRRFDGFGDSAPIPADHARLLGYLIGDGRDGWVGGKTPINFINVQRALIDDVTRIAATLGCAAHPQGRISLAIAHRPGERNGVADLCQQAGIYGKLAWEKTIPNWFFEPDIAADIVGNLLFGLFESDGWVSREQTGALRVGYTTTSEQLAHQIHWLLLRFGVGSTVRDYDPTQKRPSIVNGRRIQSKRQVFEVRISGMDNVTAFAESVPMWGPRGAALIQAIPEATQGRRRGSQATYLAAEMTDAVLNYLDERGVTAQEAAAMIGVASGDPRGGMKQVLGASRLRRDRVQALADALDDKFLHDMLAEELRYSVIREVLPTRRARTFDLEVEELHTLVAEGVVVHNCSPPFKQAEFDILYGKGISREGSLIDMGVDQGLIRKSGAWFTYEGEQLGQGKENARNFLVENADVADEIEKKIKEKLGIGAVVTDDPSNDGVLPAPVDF
# CCHFV vOTU inh: CCHFV vOTU protease inhibitors, primary screen, biochemical, Pep-AMC substrate, fluorescence. Crimean-Congo hemorrhagic fever virus L polyprotein viral ovarian tumor (vOTU) protease …. inhibition, % at 11.5 µM. hit rate 0.55% among 370,000. AID 651958, 2012; further: 0% = vehicle wells with enzyme and 100% = no enzyme wells
# Mtb FBA inh: Mtb FBA enzyme inhibitors, primary screen, biochemical, fluorescence, strain H37Rv. Fructose-bisphosphate aldolase (Mycobacterium tuberculosis (strain ATCC 25618 / H37Rv)), …. AID 588726, 2011. hit rate 2.3% among 360,000. inhibition, % at 1 µM. purified M. tuberculosis FBA, fluorescence read-out; in the data active means inhibition above about 27%;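 further: 0% = vehicle and 100% = reference inhibitor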
# GDH-TPI counter-1: GDH-TPI coupling enzyme inhibitors, primary screen, artefact control for M. tuberculosis FBA inhibitor project, biochemical, absorbance, full deck; GDH-TPI coupled enzyme counterscreen, NADH absorbance; inhibition, % at 4.8 µM; hit rate 1.2% among 360,000;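 further: 0% = DMSO wells and 100% = wells lacking the enzyme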
# Mtb FBA inh conf: M. tuberculosis aldolase blockers, biochemical, fluorescence, strain H37Rv, confirmation. shares compounds with Mtb FBA inh. purified M. tuberculosis FBA, fluorescence read-out. inhibition, % at 1 µM. hit rate 78% among 5,600. AID 651616, 2012; in the data active means inhibition above about 27%;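 further: 0% = vehicle wells and 100% = reference inhibitor wells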
# GDH-TPI counter-2: GDH-TPI coupling enzyme inhibitors, artefact control for M. tuberculosis FBA inhibitor project, biochemical, fluorescence, high throughput; inhibition, % at 1 µM; GDH-TPI coupled enzyme counterscreen; AID 652141, 2013; shares compounds with Mtb FBA inh; hit rate 81% among 5,600; in the data active means inhibition above about 10%
# The depositor's hits bear a star; i = inactive; · = not tested or not shown; + = active, no number. Hits are enriched below; roughly 4.2% of the tested compounds scored in any of these assays. Unless noted, no stated cut-off is given here; in the data, active means inhibition above about 30%; inactive means the rest.
SMILES,RecA splice inh,CCHFV vOTU inh,Mtb FBA inh,GDH-TPI counter-1,Mtb FBA inh conf,GDH-TPI counter-2
COc1ccc(C2NC(=O)CCC2[N+](=O)[O-])c(OC)c1OC (stereo not given),-1.8,-9.5,-5.5,-9.8,·,·
C=CCn1c(O)c(C(CC)=Nc2ccc3c(c2)CCC3)c(=O)[nH]c1=O,-0.8,-3.6,5.4,6.4,·,·
Cc1c(CCC(=O)O)c(=O)oc2cc(OCc3cccc(Cl)c3)ccc12,-1.0,-47.8,90.9*,12.1,114.9*,109.5*
COc1ccc(O)c(/C=N/NC(=S)Nc2cccc(S(=O)(=O)N(C)C)c2)c1,-86.0,-23.0,4.3,6.0,·,·
COC(=O)/C(=C/Nc1ccccc1)[N+](=O)[O-],-0.7,-10.9,-4.5,0.2,·,·
CCOC(=O)c1cc(-c2cccs2)nc2onc(C)c12,-19.0,-31.4,41.7*,-6.2,81.8*,74.0*
Cc1cc2c(cc1C)-n1nnnc1C(N(C)CCc1ccccc1)C(=O)N2 (stereo not given),·,13.0,·,·,·,·
COc1cccc(/C=C/C(=O)OCC(=O)c2c(N)n(C)c(=O)n(C)c2=O)c1,·,-8.6,63.4*,19.5,85.8*,59.3*
O=C(O)c1ccc(Nc2nc3ccccc3nc2NS(=O)(=O)c2ccc(F)cc2)cc1,-3.0,9.1,45.8*,32.8*,+,156.4*
O=C(Cc1ccc(NC(=O)C2CCN(C(=O)C3CC3)CC2)cc1)Nc1cccc(C(=O)N2CCCC2)c1,·,-1.8,0.2,-3.6,·,·
COc1ccc(CN2C[C@]3(C=C(C)Cn4c(=O)n(-c5ccccc5)c(=O)n43)N=C2NC(=O)c2ccccc2)c(OC)c1,·,7.5,·,·,·,·
Cc1c(Br)c(=O)oc2c(Br)c(O)ccc12,i,-48.1,35.9*,-6.1,42.7*,28.1*
O=[N+]([O-])c1cccc(C2CC(c3ccccc3)=NN2c2ccccc2)c1 (stereo not given),7.3,-8.9,-0.2,19.4,·,·
O=C(COC(=O)c1ccc(F)cc1F)Nc1cc(S(=O)(=O)N2CCOCC2)ccc1Cl,·,-2.7,0.9,-7.2,·,·
CSc1nc(NCC(C)C)c2c3c(sc2n1)CN(C)CC3,-6.0,-41.0,48.8*,10.1,58.7*,57.1*
COc1cccc(NC(=O)C2CCCN2C(=O)Nc2cccc3c2OCO3)c1 (stereo not given),·,8.1,·,·,·,·
COc1cc2c3nnc(-c4ccccc4)c-3cn(Cc3ccc(F)cc3)c2cc1OC,-124.2,-85.6,31.8*,13.0,127.3*,93.6*
Cc1cccc(Nc2ccccc2)c1,2.2,3.3,-0.4,-11.2,·,·
CC(=O)NC(c1cccs1)c1cc(Cl)c2ccccc2c1O (stereo not given),·,-13.9,35.9*,15.5,83.8*,58.3*
CSc1nc(NCc2ccccc2)c2c3c(sc2n1)CN(C)CC3,-3.2,-52.2,72.3*,5.5,140.4*,84.3*
CC(=Nc1ccccc1)C1=C(O)C(Cc2ccc(O)cc2)NC1=O (stereo not given),·,7.8,0.7,21.6,·,·
Cc1cc2oc(=O)cc(CN3CCC(C)CC3)c2cc1Cl,4.1,4.5,1.4,-0.5,·,·
CCOCc1cc(C)[nH]c(=O)c1C#N,1.8,-30.1,67.9*,15.2,174.7*,147.8*
COc1ccc2nc3oc(C(=O)N4CCN(c5cccc(Cl)c5)CC4)cc3cc2c1,-4.4,-1.4,3.2,10.7,·,·
COC(=O)[C@]12C[C@H](CC(=O)NCCC(C)C)C(=O)N(Cc3ccc4c(c3)OCO4)C1=C[C@H](C(C)C)O[C@@H]2C1CC1,·,20.8,·,·,·,·
CCOC(=O)c1sc(Nc2nc3c(OC)cccc3s2)nc1C,-3.5,10.1,66.0*,0.9,64.0*,56.7*
Cc1ccc2c(c1)C(CS(=O)(=O)NCc1ccccc1)NC2 (stereo not given),·,4.3,·,·,·,·
COc1cc2ccc(=O)oc2c2ccoc12,-3.4,-7.9,34.8*,18.1,+,154.7*
CC1CCCN(Cc2c(O)ccc3c(=O)c(-c4nc5ccccc5s4)c(N)oc23)C1 (stereo not given),-0.5,4.1,32.7*,38.7*,136.1*,83.9*
CN(C)c1nc(OCCNC(=O)COc2ccccc2Cl)nc(N(C)C)n1,1.0,-18.2,55.3*,15.5,+,188.7*
